The text below walks through data of PubChem BioAssay (Tox21).

Experiment [1] can be described thus: qHTS assay to identify small molecule antagonists of the estrogen receptor alpha (ER-alpha) signaling pathway using the BG1 cell line in the presence of 0.1 nM 17-beta-estradiol - cell viability counter screen (AID 1259241). Note: nearly all actives have a fitted effect of over 40% in size. The method, boiled down:
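Measures cytotoxicity alongside the ER-alpha antagonist readout: VM7Luc4E2 cells, charcoal-stripped serum, 0.1 nM 17beta-estradiol final, 22 hr compound incubation at 37C, CellTiter-Fluor fluorescence.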

A short description of experiment [2]: qHTS assay to identify small molecule antagonists of the androgen receptor (AR) signaling pathway using the MDA cell line in the presence of 0.5 nM R1881 - cell viability counter screen (AID 1259242). Note: nearly all actives have a fitted effect of over 45% in size. In short, it runs like this:
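Steps: plate MDA-kb2 cells, rest 5 hr at 37C without CO2; pin in compounds in DMSO; add R1881 to 0.5 nM final; incubate 16 hr; add CellTiter-Fluor, 30 min; read fluorescence.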

Experiment [3] has as its target Androgen receptor (Homo sapiens) (UniProt P10275). The experiment is described as follows: qHTS assay to identify small molecule antagonists of the androgen receptor (AR) signaling pathway using the MDA cell line in the presence of 0.5 nM R1881 (AID 1259243). Note: nearly all actives have a fitted effect of over 50% in size. In short, it runs like this: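 Stably transfected MDA-kb2 cells express luciferase from an MMTV promoter bearing both AR and GR response elements. Compounds plus 0.5 nM R1881 (final) were incubated 16 hr at 37C without CO2, then luminescence measured.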

Experiment [4] deals with Estrogen receptor (Homo sapiens) (UniProt P03372). Description: qHTS assay to identify small molecule antagonists of the estrogen receptor alpha (ER-alpha) signaling pathway using the BG1 cell line in the presence of 0.1 nM 17-beta-estradiol (AID 1259244). Note: nearly all actives have a fitted effect of over 50% in size. The method, boiled down:
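Antagonist mode: compounds in DMSO are pinned onto VM7Luc4E2 reporter cells, 0.1 nM final 17beta-estradiol is added, and after 22 h at 37C luciferase luminescence is measured with ONE-Glo.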

Experiment [5] in a line: qHTS assay to identify small molecule phospholipidosis (PLD) inducers (AID 1259344; active = well fitted curve in the direction sought with a large enough effect; an effect the other way counts as inactive or inconclusive). In short, it runs like this:
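Accumulated phospholipid, stained red by LipidTOX during 24 h compound treatment of HepG2 cells at 37 C, is quantified from images as pit number and intensity, normalised per cell using Hoechst-stained nuclei.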

The nature of experiment [6]: qHTS assay to identify small molecule HDAC inhibitors (AID 1259364). For activity change, negative = inhibition: top concentration of the series differs between compounds. Note: potency is the fitted concentration of half-maximal effect.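 Note: wild-type HCT-116 cells with endogenous class I/II HDAC activity; nearly all actives have a fitted effect of over 45% in size.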 In short, it runs like this:
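Cells (HCT-116, wild type) are seeded at 1,500 per well, incubated overnight, treated with compound in DMSO for 2 hr, then developed with HDAC-Glo I/II reagent for 30 min at room temperature.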

Experiment [7] in a line: qHTS assay to identify small molecule HDAC inhibitors - cell viability counter screen (AID 1259365). Note: series mostly up to about 92 µM; nearly all actives have a fitted effect of over 50% in size. The method, boiled down:
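Following a 2hr exposure of overnight-plated wild-type HCT-116 cells to DMSO-delivered compounds, CellTiter-Glo was added and luminescence recorded after 30min at room temperature.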

Experiment [8] is described as follows: qHTS assay to identify small molecule agonists of the sonic hedgehog signaling (Shh) pathway - cell viability counter screen (AID 1259366). Note: nearly all actives have a fitted effect of over 50% in size. The method, boiled down: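 After a 4hr attachment at 37C, NIH/3T3 cells bearing an integrated Gli1-driven luciferase reporter were dosed with compounds. Treatment lasted 24hr, with the final hour including CellTiter-Fluor for a fluorescence viability measurement.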

Experiment [9] can be described thus: qHTS assay to identify small molecule antagonists of the sonic hedgehog signaling (Shh) pathway - cell viability counter screen (AID 1259367). Note: nearly all actives have a fitted effect of over 55% in size. The method, boiled down:
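CellTiter-Fluor signal in conditioned medium-stimulated 3T3 Gli1-Luc cells, 23 hr compound exposure, 37C.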

Experiment [10] in a line: qHTS assay to identify small molecule agonists of the sonic hedgehog signaling (Shh) pathway (AID 1259368; calls by dose curve;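 note: NIH/3T3-derived 3T3Gli1-Luc cells carrying a stable Gli1-driven firefly luciferase reporter; series mostly up to about 92 µM; nearly all actives have a fitted effect of over 15% in size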). The method, boiled down:
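Cells of a mouse NIH/3T3 clone stably expressing luciferase under the Gli1 transcriptional response element are exposed to test chemicals for 24 hr at 37 C. Pathway activation is detected as a rise in luminescence.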

Experiment [11] is described as follows: qHTS assay to identify small molecule antagonists of the sonic hedgehog signaling (Shh) pathway (AID 1259369; calls by dose curve; note: nearly all actives have a fitted effect of over 45% in size; note: potency is the fitted concentration of half-maximal effect). In short, it runs like this: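 Cells are plated and held 4hr at 37 C, compounds (DMSO) are pinned in, conditioned medium is added to stimulate the pathway, and after 24hr luciferase reagent is added for 30min before luminescence is read.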
The target in experiment [12] is Estrogen receptor beta (Homo sapiens) (UniProt Q92731). The experiment is described as follows: qHTS assay to identify small molecule agonists of the estrogen receptor beta (ER-beta) signaling pathway (AID 1259377; active = well fitted activation curve with a large enough effect in the signal ratio in the repeat runs, not every such curve was filed as active; the % refers to the signal ratio). In short, it runs like this:
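In HEK293T cells bearing a UAS-beta-lactamase reporter under ER-beta control, DMSO-delivered compounds were incubated for 16 hr at 37C. Activity was detected as fluorescence 2 hours after LiveBLAzer B/G FRET substrate addition.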

For experiment [13] the target is unchanged. The experiment is described as follows: qHTS assay to identify small molecule antagonists of the estrogen receptor beta (ER-beta) signaling pathway (AID 1259378; active = well fitted inhibition curve with a large enough effect in the signal ratio in the repeat runs, not every such curve was filed as active; the % refers to the signal ratio). In short, it runs like this:
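Antagonist mode: compounds added to beta-lactamase reporter HEK293T ER-beta-UAS cells stimulated with E2 (1nM final), 16 hr at 37C. LiveBLAzer B/G FRET substrate, 2 hours room temperature, fluorescence read-out.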

Experiment [14] can be described thus: qHTS assay to identify small molecule agonists of the androgen receptor (AR) signaling pathway in the presence of an antagonist - cell viability counter screen (AID 1259379).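 Note: MDA-kb2 human breast cancer cells carrying an MMTV luciferase reporter; series mostly up to about 92 µM; nearly all actives have a fitted effect of over 25% in size.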 In short, it runs like this: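 Cytotoxicity is assessed by CellTiter-Fluor in MDA-kb2 cells carrying an MMTV-driven luciferase reporter. Cells receive 3.0uM nilutamide plus compounds at 15 concentrations and incubate 16 hr at 37C without CO2 before fluorescence reading.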

Experiment [15] can be described thus: qHTS assay to identify small molecule agonists of the estrogen receptor beta (ER-beta) signaling pathway - cell viability counter screen (AID 1259380). Note: nearly all actives have a fitted effect of over 30% in size. Note: potency is the fitted concentration of half-maximal effect. The method, boiled down: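 Cytotoxicity is measured in parallel with the reporter screen: after 16 hr compound exposure at 37C and a 2 hr LiveBLAzer step, CellTiter-Glo is added to the same ER-beta-UAS-bla HEK293T wells and luminescence read after 30 min.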

Experiment [16] deals with Androgen receptor (Homo sapiens) (UniProt P10275). The experiment is described as follows: qHTS assay to identify small molecule agonists of the androgen receptor (AR) signaling pathway in the presence of an antagonist (AID 1259381; calls by dose curve; note: nearly all actives have a fitted effect of over 15% in size; note: potency is the fitted concentration of half-maximal effect). The method, boiled down: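 Agonist-mode confirmation screen: human MDA-kb2 cells stably expressing luciferase under an MMTV promoter bearing AR and GR response elements, co-treated with 3.0uM nilutamide (final). Luminescence measured after 16hr compound incubation.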

The target of experiment [17] is Estrogen receptor (Homo sapiens) (UniProt P03372). The experiment is described as follows: qHTS assay to identify small molecule agonists of the estrogen receptor alpha (ER-alpha) signaling pathway in the presence of an antagonist (AID 1259383; calls by dose curve; note: top concentration of the series differs between compounds; nearly all actives have a fitted effect of over 15% in size). In short, it runs like this:
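Agonist-mode confirmation in the presence of the ER antagonist ICI-182,780 at 10.0nM final. Breast-derived VM7Luc4E2 reporter cells were exposed to compounds for 22hr, and ERE-driven luciferase was quantified by luminescence.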

The nature of experiment [18]: qHTS assay to identify small molecule agonists or antagonists of the thyroid stimulating hormone receptor (TSHR) signaling pathway - wild type cell line counter screen (AID 1259384; calls by dose curve). The method, boiled down:
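Counter screen in untransfected Hek293: compounds (15-point titration, triplicate) plus phosphodiesterase inhibitor Ro20-1724 added after 18 h plating; 30 min RT. Intracellular cAMP via competitive d2/cryptate immunoassay, 1 h incubation.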

Experiment [19] addresses Thyrotropin receptor (Homo sapiens) (UniProt P16473). The experiment is described as follows: qHTS assay to identify small molecule antagonists of the thyroid stimulating hormone receptor (TSHR) signaling pathway (AID 1259385; calls by dose curve; note: nearly all actives have a fitted effect of over 20% in size). The method, boiled down: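 Antagonist mode: compound-treated TSHR-expressing HEK293 cells were stimulated with 1.5 ng/mL TSH (final) in presence of Ro20-1724 for 30 min at RT. HTRF cAMP detection after 1 h; each compound tested at 15 concentrations, triplicate.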

A short description of experiment [20]: qHTS assay to identify small molecule antagonists of the estrogen receptor beta (ER-beta) signaling pathway - cell viability counter screen (AID 1259382).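 Note: HEK293T cells carrying ER-beta-UAS-bla reporter stimulated with estradiol; series mostly up to about 92 µM; nearly all actives have a fitted effect of over 55% in size.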 In short, it runs like this:
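Cytotoxicity counter screen multiplexed with the beta-lactamase antagonist assay: GripTite HEK293T ER-beta-bla cells were treated 16 hr with test chemicals in the presence of 1nM 17-beta-estradiol, and viability was measured by CellTiter-Glo.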

A number with no mark means an inactive call. Records with an inconclusive call do not appear. The source made the active and inactive calls. Unless noted, calls come from the whole dose curve; as a rule, active = well fitted curve in the direction sought with a large enough effect in the repeat runs; inconclusive = weak or mixed curves; inactive = no such curve, though single readings can be large; an effect the other way counts as inactive or inconclusive.
% is set by controls: 0 for no effect and ±100 for the full control effect.

Sequence of Estrogen receptor beta (Homo sapiens) (Q92731 whole entry, looked up): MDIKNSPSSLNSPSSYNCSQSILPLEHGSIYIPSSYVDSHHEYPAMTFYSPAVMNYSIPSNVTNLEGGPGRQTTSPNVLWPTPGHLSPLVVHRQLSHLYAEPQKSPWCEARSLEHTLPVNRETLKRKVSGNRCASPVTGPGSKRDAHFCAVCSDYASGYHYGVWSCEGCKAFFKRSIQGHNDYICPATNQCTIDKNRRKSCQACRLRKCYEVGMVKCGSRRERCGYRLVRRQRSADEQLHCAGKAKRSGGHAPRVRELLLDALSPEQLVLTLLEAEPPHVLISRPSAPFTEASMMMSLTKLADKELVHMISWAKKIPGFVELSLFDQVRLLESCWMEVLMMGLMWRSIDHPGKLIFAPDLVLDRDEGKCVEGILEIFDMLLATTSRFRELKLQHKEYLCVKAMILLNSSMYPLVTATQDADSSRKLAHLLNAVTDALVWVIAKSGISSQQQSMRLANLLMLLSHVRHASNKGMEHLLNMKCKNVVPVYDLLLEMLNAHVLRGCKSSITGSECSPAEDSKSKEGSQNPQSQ
Sequence of Estrogen receptor (Homo sapiens) (P03372 whole entry, looked up): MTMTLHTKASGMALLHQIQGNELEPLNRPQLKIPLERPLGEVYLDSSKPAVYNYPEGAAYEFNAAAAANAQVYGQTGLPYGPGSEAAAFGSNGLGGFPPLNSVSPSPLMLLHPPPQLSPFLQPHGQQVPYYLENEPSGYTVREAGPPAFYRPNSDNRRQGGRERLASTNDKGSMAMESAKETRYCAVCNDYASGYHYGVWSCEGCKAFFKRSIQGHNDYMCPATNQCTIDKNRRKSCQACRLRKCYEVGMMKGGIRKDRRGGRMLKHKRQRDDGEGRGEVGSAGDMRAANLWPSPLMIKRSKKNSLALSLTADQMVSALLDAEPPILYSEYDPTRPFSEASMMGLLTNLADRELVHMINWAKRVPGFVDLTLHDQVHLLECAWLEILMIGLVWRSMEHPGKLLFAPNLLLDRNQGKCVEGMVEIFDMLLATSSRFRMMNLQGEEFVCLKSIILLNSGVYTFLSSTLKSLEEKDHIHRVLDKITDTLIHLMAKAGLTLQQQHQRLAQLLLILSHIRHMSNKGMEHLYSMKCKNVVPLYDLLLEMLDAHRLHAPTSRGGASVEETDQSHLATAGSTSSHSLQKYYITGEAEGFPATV
Sequence of Androgen receptor (Homo sapiens) (P10275 whole entry, looked up): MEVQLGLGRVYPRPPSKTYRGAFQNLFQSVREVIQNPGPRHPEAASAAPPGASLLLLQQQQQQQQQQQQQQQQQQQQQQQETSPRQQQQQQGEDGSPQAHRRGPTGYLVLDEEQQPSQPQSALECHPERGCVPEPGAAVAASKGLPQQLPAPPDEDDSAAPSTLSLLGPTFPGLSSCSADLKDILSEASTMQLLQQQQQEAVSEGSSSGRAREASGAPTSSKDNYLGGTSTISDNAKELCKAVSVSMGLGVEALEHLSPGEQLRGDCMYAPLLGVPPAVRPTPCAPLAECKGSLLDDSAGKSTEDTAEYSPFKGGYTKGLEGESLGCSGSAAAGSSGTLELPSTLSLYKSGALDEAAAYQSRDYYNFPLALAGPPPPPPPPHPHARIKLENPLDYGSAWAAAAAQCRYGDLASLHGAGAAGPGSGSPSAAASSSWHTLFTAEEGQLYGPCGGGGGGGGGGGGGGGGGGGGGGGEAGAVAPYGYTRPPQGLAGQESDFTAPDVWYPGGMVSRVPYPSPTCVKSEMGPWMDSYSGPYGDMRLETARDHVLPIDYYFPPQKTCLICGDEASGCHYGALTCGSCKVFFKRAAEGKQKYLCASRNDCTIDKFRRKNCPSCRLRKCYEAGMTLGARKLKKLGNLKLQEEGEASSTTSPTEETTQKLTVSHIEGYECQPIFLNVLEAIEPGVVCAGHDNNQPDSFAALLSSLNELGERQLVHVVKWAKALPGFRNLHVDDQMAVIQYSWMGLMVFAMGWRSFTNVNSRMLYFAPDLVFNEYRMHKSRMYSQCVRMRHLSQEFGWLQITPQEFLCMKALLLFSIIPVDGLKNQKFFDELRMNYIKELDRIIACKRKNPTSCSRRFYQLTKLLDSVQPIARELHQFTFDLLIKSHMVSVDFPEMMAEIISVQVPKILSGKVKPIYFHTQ
Sequence of Thyrotropin receptor (Homo sapiens) (P16473 whole entry, looked up): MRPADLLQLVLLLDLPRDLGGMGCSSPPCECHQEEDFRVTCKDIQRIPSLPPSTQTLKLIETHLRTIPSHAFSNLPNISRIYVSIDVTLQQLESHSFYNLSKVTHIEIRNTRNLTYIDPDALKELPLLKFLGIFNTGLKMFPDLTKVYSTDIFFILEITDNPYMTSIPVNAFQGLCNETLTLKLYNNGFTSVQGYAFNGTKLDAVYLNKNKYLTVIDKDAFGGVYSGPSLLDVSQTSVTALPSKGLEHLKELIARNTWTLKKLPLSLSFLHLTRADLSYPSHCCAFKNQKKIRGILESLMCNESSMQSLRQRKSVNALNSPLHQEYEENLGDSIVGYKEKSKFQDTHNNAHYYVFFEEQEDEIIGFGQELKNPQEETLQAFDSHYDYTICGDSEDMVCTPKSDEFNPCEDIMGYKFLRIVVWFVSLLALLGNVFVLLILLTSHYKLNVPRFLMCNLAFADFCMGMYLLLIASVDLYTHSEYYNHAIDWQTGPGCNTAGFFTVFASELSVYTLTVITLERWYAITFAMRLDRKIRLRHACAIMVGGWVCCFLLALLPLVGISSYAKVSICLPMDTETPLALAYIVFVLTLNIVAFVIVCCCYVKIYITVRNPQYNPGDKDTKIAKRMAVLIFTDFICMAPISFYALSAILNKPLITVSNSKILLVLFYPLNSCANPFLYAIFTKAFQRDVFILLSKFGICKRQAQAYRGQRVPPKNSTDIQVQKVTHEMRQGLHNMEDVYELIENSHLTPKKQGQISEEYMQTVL

Regarding `CCN(CC)CCOC(=O)C1(c2ccccc2)CCCC1`, the Potency entry in [1], in experiment [2], in experiment [3], in experiment [4], in experiment [5] and in experiment [6] was “inactive” in each case. Also, the Potency result in experiment [8], in experiment [9], in [11], in [12], in [13] and in experiment [14] was “inactive” in each case. The Potency entry in experiment [15], in experiment [16], in experiment [17], in experiment [18] and in experiment [19] was “inactive” each time. Further, the outcome in experiment [7] and in experiment [10] was inactive.

For `O=C(C(=O)c1ccc(Br)cc1)c1ccc(Br)cc1`, the activity change, negative = cytotoxicity was -6.61% [at 19 µM] in [1]; -0.456% [at 19 µM] in experiment [7]; 0.135% [at 19 µM] in experiment [14]; 0.571% [at 19 µM] in experiment [15]; -2.64% [at 19 µM] in experiment [20]. Moreover, the viability change, negative = cytotoxic in experiment [2] was -1.93% [at 19 µM]; in [8] it was 7.56% [at 19 µM]; in experiment [9], -13.1% [at 19 µM]. Moreover, in experiment [3], the activity, negative = inhibition is 66.2% [at 19 µM]. Moreover, in experiment [10], the activity change was -0.0641% [at 18.9 µM]. In addition, the Potency was 6.78 µM (active) in [11] and 15.2 µM (active) in experiment [16]. Moreover, the activation is 0.63% [at 19 µM] in [12] and 0.308% [at 19 µM] in [17]. The activity change, negative = inhibition in [19] is -5.08% [at 19 µM].

Take `O=C(NS(=O)(=O)/C=C/c1cccs1)c1ccc(F)cc1Br`: the Potency entry in experiment [1], in experiment [2], in experiment [3], in experiment [4], in experiment [6] and in [8] was “inactive” throughout. Moreover, the Potency entry in experiment [9], in experiment [11], in experiment [14], in experiment [15], in experiment [16] and in experiment [20] was “inactive” in each case. Also, the Potency result in experiment [17] is “inactive”. In addition, the call in experiment [7] and in experiment [10] was inactive.

For `Nc1ccc(C(=O)Nc2ccccc2N)cc1`, the Potency result in [1], in [2], in experiment [4], in experiment [5], in experiment [8] and in experiment [9] was “inactive” in each case. For the same molecule, the Potency result in experiment [11], in experiment [14], in experiment [17] and in experiment [19] was “inactive” in each case. The values for the Potency in experiment [6], in experiment [15] and in experiment [16] were 2.98 µM (active), 0.841 µM (active) and 5.96 µM (active), respectively. Besides, the molecule was called inactive in experiment [7] and in experiment [10].

Consider `OC(CCN1CCCCC1)(c1ccccc1)C1CCCCC1` (stereo not given), for which the Potency result in experiment [1], in experiment [2], in experiment [4], in experiment [5], in [6] and in [8] was “inactive” in each case. Further, the Potency result in experiment [9], in experiment [13], in experiment [14], in [15], in experiment [20] and in experiment [18] was “inactive” throughout. The call in experiment [7] was inactive. In addition, the Potency in experiment [11] was 8.41 µM (active).

As for `CC[C@H](C)[C@H](N)C(=O)O`, the Potency result in experiment [1], in [2], in experiment [4], in experiment [5], in experiment [6] and in [8] was “inactive” in each case. The Potency result in [9], in experiment [11], in experiment [12], in experiment [13], in [14] and in experiment [15] was “inactive” throughout. The Potency result in experiment [20], in [17], in [18] and in experiment [19] was “inactive” each time. In [7], the result was inactive.

For the molecule `COC(=O)CSc1cc(N=c2sc(=O)n3n2CCCC3)c(F)cc1Cl`, the Potency entry in experiment [1], in experiment [2], in experiment [3], in experiment [6], in [8] and in [9] was “inactive” each time. Besides, the Potency entry in experiment [11], in [12], in experiment [14], in [15], in experiment [16] and in [20] was “inactive” each time. In addition, the Potency result in experiment [18] and in [19] was “inactive” throughout. In addition, the call in experiment [7] and in experiment [10] was inactive.

For the molecule `CN(c1nccc(=O)[nH]1)C1CCN(c2nc3ccccc3n2Cc2ccc(F)cc2)CC1`, the Potency entry in experiment [1], in [2], in experiment [4], in [5], in experiment [6] and in [8] was “inactive” throughout. Moreover, the Potency entry in experiment [9], in [11], in [14], in [20], in experiment [18] and in experiment [19] was “inactive” in each case. Further, the outcome in experiment [7] and in experiment [10] was inactive.
